The first test in a line: binders from COS7 lysate, DM2A8 probe, primary screen, torsin A project, cell lysate, small-molecule microarray, fluorescence 635/667 (AID 1065). As to conditions: higher = more signal, COS7 lysate expressing mutant human TOR1A.
The molecule `CC(C)NC(=O)[C@@]1(c2ccc([N+](=O)[O-])cc2)CC(=O)N(C2CCCCC2)[C@@H]1c1ccc(CO)cc1` had a composite z-score of 1.08.

On to `CC1CC/C=C\[C@H]2OC34C=CCN(c5ccc(Cl)cc5)C(=O)[C@H]3N(C(C)CO)C(=O)[C@]4(C)C2C(=O)O1` (stereo not given in full), for which the composite z-score was -0.591.

As for `COc1cc2c(cc1O)C(C1CC1)N(Cc1cccc(OC(F)(F)F)c1)CC2` (stereo not given), the composite z-score is 0.257.

Turning to `CC(c1ccccc1)C(O)C1C=CC2C(=O)N(C)C(=O)C2N1Nc1ccccc1` (stereo not given), the composite z-score is -0.146.

Molecule `CCOC(=O)C1=CC[C@@H](c2ccccc2F)N(S(=O)(=O)c2ccc(C)cc2)[C@H]1c1ccccc1` showed a composite z-score of -0.0956.

The nature of a further test: binders of probe aFGF2 on microarray, primary screen, stem cell growth factor project, biochemical, small-molecule microarray, fluorescence 635/667 (AID 1067).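 Further: measures binding of biotinylated aFGF2 protein to printed compounds on slides; z-score merges feature fluorescence and signal-to-noise across triplicate slides.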 As to conditions: higher = more signal.
Take `CC1CC/C=C\[C@H]2OC34C=CCN(C(C)(C)C)C(=O)[C@H]3N(CCCCCO)C(=O)[C@@H]4C2C(=O)O1` (stereo not given in full): the composite z-score was -0.172.

The molecule `COc1cc(NN2C(C(O)c3cc(OC)c(OC)c(OC)c3)C=CC3C(=O)N(C)C(=O)C32)cc(OC)c1OC` (stereo not given) showed a composite z-score of -0.0613.

As to `[N-]=[N+]=NCc1ccccc1[C@H]1OC(c2ccc(OCCCO)cc2)=N[C@@]1(Cc1ccccc1N=[N+]=[N-])C(=O)NCC(O)CO` (stereo not given in full), the composite z-score turned out to be 0.0342.

`C=C(COC)/C(=C/C[C@H](OC(=O)c1ccncc1)c1ccccc1OCCO)c1cc(C(=O)OC)ccc1OC` returned a composite z-score of -0.167.

The molecule `CC(C)=C1C(=O)C(c2ccccc2)=C2CN3C(=O)N(CCc4ccccc4)C(=O)[C@]3(Cc3ccc(C(F)(F)F)cc3)[C@H]21` showed a composite z-score of 0.0977.

In turn, `NCCCCCCNC(=O)[C@@H]1C[C@@H]2C(=O)N[C@@H](CCCCN)C(=O)N2[C@@H]1c1ccc(O)cc1` displayed a composite z-score of -0.0313.

`CC(C)[Si](C#CCCCC#N)(O[C@H](c1ccccc1)c1cn(Cc2ccccc2)nn1)C(C)C` showed a composite z-score of -0.0728.

As for `CC(C)c1ccc(NN2C(C(O)c3ccc(C#N)cc3)C=CC3C(=O)N(c4ccccc4)C(=O)C32)cc1` (stereo not given), the composite z-score was 0.105.

With `COC(=O)[C@]1(CCS(=O)(=O)c2ccccc2)N=C(c2ccc(OCCCO)cc2)O[C@@H]1c1ccccc1N=[N+]=[N-]`, the composite z-score stood at 0.136.

Molecule `C=C[C@H](C)[C@H](OC(=O)Nc1ccc(SC)cc1)c1ccc(OCCO)cc1` gave a composite z-score of -0.1.

Turning to `Cc1ccc(S[C@]2(C(=O)NCC(F)(F)F)CC(=O)N(Cc3cc(C(F)(F)F)cc(C(F)(F)F)c3)[C@@H]2c2ccc(CO)cc2)cc1`, the composite z-score was -0.133.

Turning to `O=C1OCCC=C[C@H]2OC34C=CCN(c5ccc6ccccc6c5)C(=O)[C@H]3N(CCCO)C(=O)[C@@H]4C12` (stereo not given in full), the composite z-score is -0.258.

`O=C1O[C@H](c2ccccc2)[C@H](c2ccccc2)N2[C@H]1[C@@H](C(=O)O)[C@]1(C(=O)Nc3ccc(C#CCCO)cc31)[C@H]2c1ccccc1OCCO` gave a composite z-score of -0.0962.

Molecule `COC(=O)[C@@]1(Cc2ccc(F)cc2)[C@H]2c3cc(C(=O)N4CCCC4)n(CCc4c[nH]c5ccccc45)c3C[C@H]2CN1C(=O)c1ccccc1` returned a composite z-score of 0.0869.

Turning to `[N-]=[N+]=Nc1ccccc1C[C@]1(C(=O)N2CCOCC2)COC(c2ccc(OCCCO)cc2)=N1`, the composite z-score is -0.0442.

`C=CCN1C(=O)[C@]2(CCC(=O)OC(C)(C)C)N=C(c3ccc(OCCCO)cc3)O[C@@H]2c2ccccc21`: the composite z-score was -0.0791.

The molecule `O=C1OCCC=C[C@H]2OC34C=CCN(Cn5nnc6ccccc65)C(=O)[C@H]3N(CCCO)C(=O)[C@@H]4C12` (stereo not given in full) registered a composite z-score of -0.116.

In turn, `COCCOC(=O)N1C(=O)[C@@]2(c3ccccc31)[C@H](c1ccc(O)cc1)N1[C@H](c3ccccc3)[C@H](c3ccccc3)OC(=O)[C@H]1[C@@H]2C(=O)N1CCN(c2ncccn2)CC1` returned a composite z-score of 0.0019.

Take `Cc1ccc(S[C@]2(C(=O)NCC(F)(F)F)CC(=O)N(Cc3cc(C(F)(F)F)cc(C(F)(F)F)c3)[C@@H]2c2ccc(CO)cc2I)cc1`: the composite z-score was -0.128.

Molecule `C#CCN([C@@H](Cc1ccccc1)C(=O)OC)[C@@H](/C=C/C1CC1)[C@H](O)Cc1ccccc1` had a composite z-score of -0.114.

`CC(C)C(CO)N1C(=O)[C@@H]2[C@H]3C(=O)OCC=C[C@H]3OC23C=CCN(c2ccc(Cl)cc2)C(=O)[C@@H]13` (stereo not given in full) had a composite z-score of -0.141.

The molecule `COC(=O)[C@@]1(Cc2ccc(F)cc2)[C@H]2c3cc(C(=O)N4CCCC4)n(Cc4ccc(C)c(F)c4F)c3C[C@H]2CN1C(=O)c1ccccc1` yielded a composite z-score of -0.0887.

`COc1ccccc1CN1C(=O)c2ccccc2[C@](Cc2ccccc2I)(C(=O)O)[C@@H]1c1ccc(CO)cc1` came in with a composite z-score of 0.0043.

`COc1ccc([C@H]2OC[C@@H]3C[C@H](Cc4ccccc4)C(=O)N32)cc1` came in with a composite z-score of -0.0376.

Regarding `COCCOC(=O)N1C(=O)[C@@]2(c3cc(C#CC4(O)CCCCCC4)ccc31)[C@H](c1ccc(O)cc1)N1[C@H](c3ccccc3)[C@H](c3ccccc3)OC(=O)[C@H]1[C@@H]2C(=O)N1CCN(c2ncccn2)CC1`, the composite z-score came out at 0.0702.

Values taken from PubChem BioAssay.
